Laboratory results taken from PubChem BioAssay AID1347426 (Functional Genomics Laboratory (NCATS/FGL), 2020).
The whole screen tested about 31,000 sequences, of which about 1,400 (4.5%) were called active. Only a selection was taken, and actives are over-represented in it overall. A number with no mark means an inactive call.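 The calls were made as follows: active = median seed-adjusted z-score above 1 or below -1; inactive = the rest.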

Test: Novel Modifiers of Survival Motor Neuron (SMN) Protein: Gene Identification via Genome-wide siRNA Screen;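 also: luminescence tracks full-length SMN protein made from the SMN2 reporter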
Conditions: HEK293T SMN2-luciferase reporter, siRNA knockdown, 72 h; actives lie on both sides
How it was run: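 Luciferase signal, proportional to full-length SMN made from an SMN2 cDNA reporter in stable HEK293T cells, was read 72 h after siRNA reverse transfection. Values were expressed as MAD scores after non-targeting-control normalization and log10 conversion; seed analysis flagged off-targets.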

First: GCGUAGUUAUAGAAGUAGATT against RBMX2
Second: GGAACUGUUUUUACAAGCATT against MKRN1
The median seed-adjusted z-score of the first is lower: -0.585 for the first, -0.496 for the second.

Going from UCAUAUAGGCAAAAUUUAATT against POU3F2 to GGGUUCACCUCAGAGAGCATT against DPF3, the median seed-adjusted z-score rises from -0.179 to 0.242.

First: GAAACUUUCAUUACGUAUATT against SNX7
Second: GCUGCUUCAGACUACCAAATT against TXNDC9
The median seed-adjusted z-score of the first is higher: 0.146 for the first, -0.176 for the second.

Going from CCAUAUUAAUGUCCAUGAUTT against PCDHB7 to GAUGGAUACCUCUACCUGATT against ZNF593, the median seed-adjusted z-score falls from 0.365 to 0.215.

Going from CGUGAUCUCAAGUCCAACATT against MAP3K11 to CUACCAUUUUCAUCGAGGATT against FREM3, the median seed-adjusted z-score falls from 0.773 to -0.565.

First: CGAAAGAGGCAAAUAUGAATT against CBX3
Second: GGAUCGGGUUUACUCAGAATT against ACTR6
The median seed-adjusted z-score of the first is lower: -0.893 for the first, 0.189 for the second.

Going from AGUUCUUCCUAAUCCGAGATT against DOLPP1 to AAUCGAUCCUCAAUCCUUATT against ZNF676, the median seed-adjusted z-score falls from 0.00977 to -0.499.

Compared with GCUCCAAAUUGGUUGUAUUTT against PRKAG1, GAACAACUCUUGUGAGAUUTT against STC2 is lower in median seed-adjusted z-score: 0.431 for the first, -0.00039 for the second.

Compared with GCUUCUGAAAUGAACCGAATT against DDHD2, GUGCGGUAGCUACUUGUUUTT against RRAD is lower in median seed-adjusted z-score: 0.447 for the first, -0.267 for the second.

Going from GGACUCUCAUGAGUGCUGATT against ACP2 to GAAAGAUGUUGGGAAUAAATT against ST6GAL2, the median seed-adjusted z-score rises from -0.00569 to 0.054.

Going from CGUGUGGACUUGACAAGCATT against OBSCN to CUAUAUCUCCAACACUUUUTT against SMARCD3, the median seed-adjusted z-score rises from -0.798 to 0.247.

Going from GAGAAAAAGCGGAUCAAGATT against GRK6 to GGAAGAACGUGUAACCGAATT against RDX, the median seed-adjusted z-score rises from -0.862 to 0.123.

First: GGAUGAAAAAUACCGGUGUTT against UGT8
Second: CAACCUUUCACUGCAAUGATT against NAT8
The median seed-adjusted z-score of the first is higher: 0 for the first, -0.228 for the second.

Going from CGGGAAGAAUCAAAGUCGATT against KRT23 to GGAGCGAAAUGUUCAGGUUTT against PSPH, the median seed-adjusted z-score falls from -0.0696 to -0.518.

Going from CGAGGACACUCAAACGGAUTT against TAF7L to CACGAAAACUUACCCAGAATT against DGUOK, the median seed-adjusted z-score rises from -0.14 to 0.0168.

First: CAGGCAAAGUUCGACAGUATT against HEPH
Second: GGAUUCUCAGUUACACUUATT against SLC25A3
The median seed-adjusted z-score of the first is higher: -0.293 for the first, -0.495 for the second.

First: GAUCCGUUCUGAUUAGUGATT against EZH1
Second: GUUCCUCACUUAUCGCUAUTT against ADAMTSL3
The median seed-adjusted z-score of the first is higher: 0.268 for the first, -0.0419 for the second.

Going from GGAACUACGUCCACACCCATT against GHRHR to GGCCGGUGUUUGACGACAATT against STK32C, the median seed-adjusted z-score falls from 0 to -0.311.

First: CUCCCUCACCAAAACAAAATT against DUSP26
Second: CAAGGUCUGUAGUCAAAAUTT against ZNF677
The median seed-adjusted z-score of the first is higher: 0.204 for the first, -0.441 for the second.

Compared with GGAGGUUCAGAAGCACCUATT against PACSIN2, GUGUAGCACUGACCAAGAATT against RCAN3 is lower in median seed-adjusted z-score: 0.73 for the first, 0.544 for the second.

Compared with GACCUGCUCUGUAACCUCATT against NAALADL1, AAAACUUACGAACAACAAATT against TBR1 is lower in median seed-adjusted z-score: -0.0444 for the first, -0.388 for the second.

First: UCAAGCAUGUGGUCCUGUATT against AIP
Second: GAUGAGUAUGCAAAAUUUATT against ATR
The median seed-adjusted z-score of the first is higher: 0.529 for the first, -0.217 for the second.

Going from GCAACAUCGUGUUCUUGAATT against GAL3ST1 to GCAGAAACCCAGAUCGAGATT against PLAT, the median seed-adjusted z-score falls from 0.263 to 0.246.

First: CGACAUUGGUGACCCUCUUTT against DDOST
Second: GCAGUUCGAGAAGAACUUUTT against LMBR1
The median seed-adjusted z-score of the first is lower: -0.315 for the first, 0.236 for the second.

Compared with AGACACCCUUUGGACCACATT against ZFAND2A, GGUGGAAGUGGUCAACGUATT against DUSP21 is lower in median seed-adjusted z-score: 0 for the first, -0.0724 for the second.

First: GACGUGGAGUUGAUAAAGATT against DSC3
Second: GCACUUAUAUGACAGCGAATT against SIM1
The median seed-adjusted z-score of the first is higher: 0.18 for the first, -0.0177 for the second.

Compared with GCUCGAUUAACAAAAUAUATT against SLC30A5, GAUUGGACCUAACAAUGGATT against NEIL3 is lower in median seed-adjusted z-score: 0.401 for the first, 0.0736 for the second.

Going from UGCUGACUUUUAACCCACATT against CDK4 to CACUCGAAAUUUUGAAGCATT against CHD4, the median seed-adjusted z-score rises from 0.346 to 0.625.

Compared with CGGUUGAACUUCGAAAUAUTT against NF1, CAACGGCAGGAAAUUCUAATT against KLRA1 is higher in median seed-adjusted z-score: -0.36 for the first, 0.918 for the second.

Going from AGAGCAAGCGGAAAAGGGATT against HAND1 to GAAUCACCAGCUAAACUAUTT against STARD6, the median seed-adjusted z-score falls from 0.161 to 0.0605.

Compared with GCACCAGCGAGAGAAGAGATT against PLA2G3, GGUCUACGUGAACAACUCUTT against KCNMB4 is lower in median seed-adjusted z-score: 0.543 for the first, 0 for the second.

First: GCAUUUUGCAUAUCCACCATT against TRMT12
Second: GGAACAGUCAUGCUGGAUATT against SLC4A7
The median seed-adjusted z-score of the first is higher: 0.352 for the first, 0 for the second.

Going from GAACAUCGCAUAAUCCUGATT against ORC1L to AAGCAUAAUUUGUACAGCUTT against NMNAT1, the median seed-adjusted z-score rises from -0.536 to 0.22.

Going from CCAAGAUGCGAUCCUCCAATT against HOXA4 to GGGCAACUCUUCAUCUACATT against SLC5A10, the median seed-adjusted z-score rises from 0.194 to 0.669.

Compared with GGCUAUACAUGGAUAGCAATT against SLITRK1, CGAUUAGUGUCAAAGGCUUTT against MMP7 is lower in median seed-adjusted z-score: 0.215 for the first, 0.0315 for the second.

Going from GAAUCUAUGAGAUGAACAATT against LDB2 to GGCUCCUUAUAUGACUAUUTT against ACVR1C, the median seed-adjusted z-score rises from -0.0847 to -0.0005.

Compared with GCUCUGAGGGAGUAUCGAATT against TROVE2, ACAUAACCGUUCUUCGAGATT against GTPBP2 is lower in median seed-adjusted z-score: 0.399 for the first, -0.166 for the second.

First: CAAAAGGACAAAUCAACGATT against DDAH1
Second: GAGACUGUGCAGAUGUAUATT against ANGPT1
The median seed-adjusted z-score of the first is lower: 0.138 for the first, 0.289 for the second.

First: GUGUCGUACUCACAUCCAUTT against PTCH2
Second: GUGACGGCUUUAGACCUGATT against PRTFDC1
The median seed-adjusted z-score of the first is lower: -0.191 for the first, 0.493 for the second.

Compared with GCAAGGUUCCUAGCGUGUATT against VCAM1, CAGCAGAGCCGAUCCAAGATT against GPR37L1 is lower in median seed-adjusted z-score: 0.19 for the first, -0.0348 for the second.

First: ACAUCUUCAAGGCCCUUUUTT against CTDSP2
Second: GGAAUUCCGUAAAAGCAUUTT against HOXC13
The median seed-adjusted z-score of the first is higher: 0.498 for the first, -0.318 for the second.

Compared with GAGUAGUUUAGAUAAGUUATT against SPAG9, GCAUCCGAGAUGUGACUAATT against DIS3 is higher in median seed-adjusted z-score: 0.0795 for the first, 0.266 for the second.

Compared with GCAGUGAUCAUAAUUCUCATT against SLC7A1, UGACGACACUGACCGCAGATT against UBE2S is lower in median seed-adjusted z-score: 0.445 for the first, 0.348 for the second.

For GAACGAAAGGUCCUCAGUATT against SPATA21, the median seed-adjusted z-score was -1.03 (active).
In the case of GGAUGCCCACUGUAUCAUATT against MYST2, the median seed-adjusted z-score is reported as -1.46 (active).
For GGAAGGAACCAUCCAGUAATT against POLR2L, the median seed-adjusted z-score was -1.19 (active).
With CAUCCAUUAUGACCUGCUATT against ACO2 the median seed-adjusted z-score was -1.57 (active).
In the case of GAGUCUGCGUUAUCGACAATT against TPR, the median seed-adjusted z-score is reported as -1.03 (active).
For GGUCCCAGCUUGAAGAGAATT against CSTB, the median seed-adjusted z-score was 1.08 (active).
For GGAUAACACUAAGUUUAGATT against SFRS1, the median seed-adjusted z-score was -1.66 (active).
For GAUCUGUGCUAUACUGACATT against EFTUD2, the median seed-adjusted z-score was -1.25 (active).
In the case of GCACAUAAGGAGGCGAUUATT against WDR33, the median seed-adjusted z-score is reported as 3.27 (active).
For GGAACUUUUUCGUCGGUAUTT against RNGTT, the median seed-adjusted z-score was -1.55 (active).
In the case of GCACGAAUGAGGACGAUGATT against SPRY4, the median seed-adjusted z-score is reported as -1.23 (active).
For GCCCGUCUGCAGUACCUAATT against ADAP2, the median seed-adjusted z-score was -1.1 (active).
With GUAUCGCAUUUCUACAGCATT against SAMHD1 the median seed-adjusted z-score was -1.33 (active).
With CCAAAGAACUUAAGGAUUUTT against NEURL2 the median seed-adjusted z-score was 1.39 (active).
With GCAAAUCGCUAGCAUCAUUTT against MLL2 the median seed-adjusted z-score was -2.11 (active).
For GAAGAAACUUGUGAACGAATT against MX1, the median seed-adjusted z-score was -1.49 (active).
For GCAACUUCGUGAGAUUACATT against COLEC12, the median seed-adjusted z-score was -1.04 (active).
For GGCUUGGAUCAAUCUAAGATT against HNRNPL, the median seed-adjusted z-score was 1.04 (active).
For CGAACGACAGUUCCACAAATT against PDE6A, the median seed-adjusted z-score was 1.25 (active).
In the case of GCAGAAUACAAGAGCUUGATT against EID2, the median seed-adjusted z-score is reported as -1.04 (active).
With GCAUCAGCAUAAGUCCAUUTT against SIAH1 the median seed-adjusted z-score was 1.5 (active).
For CACUAAUCGUGAGCAUGGATT against XRCC5, the median seed-adjusted z-score was -1.11 (active).
